Shown are actives, neighbours in structure and some others; about 19% of the full set was active somewhere.
DT40 TDP1 CPT: qHTS for Inhibitors of human tyrosyl-DNA phosphodiesterase 1 (TDP1): qHTS in cells in presence of CPT; chicken DT40 Tdp1-/-;hTDP1 cells + 20 nM CPT, ATP luminescence, 48 h; 420,000 tested, 12% active; AID 686979, 2013; Potency, µM (titrated, usually from 46.2 µM), for the others: at the highest dose activity change, negative = growth inhibition, hits mostly inhibitors; note: potency is the fitted concentration of half-maximal effect; nearly all actives have a fitted effect of over 55% in size
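Chicken DT40 Tdp1-/- cells complemented with human TDP1, 400 cells/well, exposed to compounds plus 20 nM camptothecin for at least 48 h at 37 C; viability read as ATP content by CellTiter-Glo luminescence.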
HT1080 IDH1KD tx: qHTS for induction of synthetic lethality in tumor cells producing 2HG: qHTS for the HT-1080-IDH1KD cell line; Potency, µM (doses to about 46.1 µM), inactives show top-dose activity, negative = toxicity, hits mostly cytotoxic; AID 686971, 2013; 360,000 tested, 2% active; HT-1080 IDH1 knockdown viability, ATP luminescence, 48 h;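 note: potency is the fitted concentration of half-maximal effect; 0% = DMSO wells and -100% = cell-free medium wells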
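Viability of IDH1-knockdown HT-1080 fibrosarcoma cells was assessed by CellTiter-Glo after 48 h at 37 °C with titrated compound; concentration-effect curves were classified by fit quality and response size.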
HT1080-NT tox: qHTS for induction of synthetic lethality in tumor cells producing 2HG: qHTS for the HT-1080-NT fibrosarcoma cell line | Potency, µM (series often up to 46.1 µM), for the others: at the top dose activity, negative = less viability, most hits filed as cytotoxic | HT-1080-NT fibrosarcoma viability, CellTiter-Glo ATP luminescence, 48 h | 360,000 tested, 1.6% active;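 note: NT is the 2HG producing partner of a matched IDH1 knockdown line; potency is the fitted concentration of half-maximal effect; 0% = DMSO-treated cells and -100% = media-only wells without cells; nearly all actives have a fitted effect of over 55% in size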
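Read-out is CellTiter-Glo luminescence after 10 minutes at room temperature, following 48 hours' compound treatment of HT-1080-NT cells (750 cells/well, RPMI, 5% FBS, 37 degrees C).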
TDP1 cell noCPT: qHTS for Inhibitors of human tyrosyl-DNA phosphodiesterase 1 (TDP1): qHTS in cells in absence of CPT; 420,000 tested, 15% active; Potency, µM (titrated, usually from 46.2 µM), without a hit: at the top dose activity change, negative = growth inhibition, actives largely listed as inhibitors; DT40 Tdp1-/- hTDP1 cells, no CPT, ATP luminescence, 48 h; note: potency is the fitted concentration of half-maximal effect; nearly all actives have a fitted effect of over 55% in size
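DT40 Tdp1-/-;hTDP1 cells, no CPT (DMSO vehicle only), 400 cells/well; compounds pin-transferred; ≥48 hr, 37 °C; CellTiter-Glo 30 min RT dark, luminescence read.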
IL-1B inflam inh: qHTS for Inhibitors of Inflammasome Signaling: IL-1-beta AlphaLISA Primary Screen; THP-1 LPS/ATP IL-1B secretion, AlphaLISA, 16 h; hits give low values; activity change, % at 57.5 µM; 360,000 tested, 4.7% active; AID 743279, 2014; in the data active = activity change below about -50%; inconclusive = mostly about -30% to -49%
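Secreted IL-1B measured by AlphaLISA bead assay after 16 h compound exposure of THP-1 cells; compounds (final up to 57.5 uM) added 1 h before LPS (250 ng/mL) and ATP (1.25 mM) stimulation; lower signal means less secretion.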
Starred values were filed as active, the others as inactive; [ ] = another dose, or the depositor's remark. Unless noted, calls come from the whole dose curve; as a rule, active = well fitted curve in the direction sought with a large enough effect; inconclusive = small, poorly fitted or top-dose-only effect, or another doubt; inactive = no such curve, though single readings can be large; an effect the other way counts as inactive or inconclusive. Unless noted, % is set by controls: 0 for no effect and ±100 for the full control effect.

`CCOC(=O)c1cc(-c2ccccc2)n(CCC(=O)Nc2nc3c(C)cccc3s2)c1C` gave DT40 TDP1 CPT 13µM* and TDP1 cell noCPT 13µM*.
O=C(O)c1cccc(Nc2c3ccccc3nc3ccccc23)c1 was read as DT40 TDP1 CPT inconclusive, HT1080 IDH1KD tx -1%, HT1080-NT tox 5%, TDP1 cell noCPT inconclusive and IL-1B inflam inh -14.
`CC(=O)Nc1cccc(-c2ccnc3c2CC(C)(C(=O)Nc2cccc(C(F)(F)F)c2)O3)c1` (stereo unspecified) gave DT40 TDP1 CPT 13µM*, HT1080 IDH1KD tx inconclusive, HT1080-NT tox inconclusive, TDP1 cell noCPT 16µM* and IL-1B inflam inh -4.
For NC(=NCc1ccccc1)NC(=O)c1nc(Cl)c(N)nc1N the results were DT40 TDP1 CPT 10µM*, HT1080 IDH1KD tx inconclusive, HT1080-NT tox inconclusive, TDP1 cell noCPT 23µM* and IL-1B inflam inh -61*.
For O=C1/C(=C\c2ccco2)SC(=S)N1C1CCS(=O)(=O)C1 (stereo unspecified) the results were DT40 TDP1 CPT 23µM*, HT1080 IDH1KD tx inconclusive, HT1080-NT tox inconclusive and TDP1 cell noCPT 21µM*.
Screening COc1ccc(-n2nc3c(c2NC(=O)c2cc4ccccc4o2)CS(=O)(=O)C3)cc1 returned DT40 TDP1 CPT 1%, HT1080 IDH1KD tx 1%, HT1080-NT tox 3%, TDP1 cell noCPT -4% and IL-1B inflam inh inactive.
`CCCNS(=O)(=O)c1ccc(OCC(=O)Nc2ccc3c(c2)OCCO3)c(C)c1` gave DT40 TDP1 CPT inconclusive, HT1080 IDH1KD tx -4%, HT1080-NT tox -1%, TDP1 cell noCPT inconclusive and IL-1B inflam inh -13.
Screening CCOc1ccc(OCC)c(NC(=O)C2CCN(c3ncccn3)CC2)c1 returned DT40 TDP1 CPT -2%, HT1080 IDH1KD tx -3%, HT1080-NT tox 2%, TDP1 cell noCPT -11% and IL-1B inflam inh 0.
`COc1ccc(C2c3ccc(O)cc3Oc3ncn(CCN4CCOCC4)c(=N)c32)cc1OC` (stereo unspecified) gave DT40 TDP1 CPT -25%, HT1080 IDH1KD tx -7%, HT1080-NT tox 11%, TDP1 cell noCPT -12% and IL-1B inflam inh inconclusive.
For CC(=O)N1Cc2cc(C(=O)NCC(F)(F)F)nc(-c3cccc(-c4cccnc4)c3)c2[C@@H]1CCO the results were DT40 TDP1 CPT 6.5µM*, HT1080 IDH1KD tx 6.5µM*, HT1080-NT tox inconclusive, TDP1 cell noCPT 5.8µM* and IL-1B inflam inh 72.
Screening COc1ccc(C(=O)COc2ccc(F)cc2)c(O)c1C returned DT40 TDP1 CPT 4%, HT1080 IDH1KD tx 15%, HT1080-NT tox -1%, TDP1 cell noCPT -25% and IL-1B inflam inh -2.
Screening O=C(c1ccncc1)N(Cc1ccccc1)Cc1nc2ccccc2c(=O)[nH]1 returned DT40 TDP1 CPT 0%, HT1080 IDH1KD tx -2%, HT1080-NT tox -7%, TDP1 cell noCPT -9% and IL-1B inflam inh 15.
`CC(C)N(Cc1nccn1C)C(=O)c1ccc2oc(CCCc3ccccc3)nc2c1` gave DT40 TDP1 CPT 18µM*, HT1080 IDH1KD tx -7%, HT1080-NT tox -7%, TDP1 cell noCPT 23µM* and IL-1B inflam inh 0.
`CCC1(C)N=C(N)Nc2nc3cc(C)c(C)cc3n21` (stereo unspecified) gave DT40 TDP1 CPT 9.2µM*, HT1080 IDH1KD tx -11%, HT1080-NT tox -11%, TDP1 cell noCPT 9.2µM* and IL-1B inflam inh -5.
Screening COc1ccc(Cl)cc1Nc1nc(C)nc2c1oc1ccccc12 returned DT40 TDP1 CPT inconclusive, HT1080 IDH1KD tx 13%, HT1080-NT tox 20%, TDP1 cell noCPT -22% and IL-1B inflam inh 19.
COc1ccc(OC)c(S(=O)(=O)Nc2ccc3oc(C)c(C(C)=O)c3c2)c1 was read as DT40 TDP1 CPT 16µM*, HT1080 IDH1KD tx -28%, HT1080-NT tox -27%, TDP1 cell noCPT 15µM* and IL-1B inflam inh 22.
